HTR2A ag: mouse HTR2A agonism via beta-arrestin recruitment; P35363; CHO-K1 mHTR2A beta-arrestin complementation, luminescence; percent of 30 µM serotonin response; activation, % at 7.6 µM; 360,000 tested, 0.66% active; AID 624169;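 active means activation above a run cutoff, the mean activation of all tested compounds plus 3 SD, cut at about 14% in these data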;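 further: 0% = plate median of compound wells and 100% = 30 µM serotonin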
TLR4-MyD88 BLA: inhibitors of human TLR4-MyD88 binding; O00206+Q99836; HeLa CL3-4 TLR4/MyD88 BLA complementation, FRET ratio; inhibition, % at 8.4 µM; 200,000 tested, 0.18% active; AID 861; in the data active means inhibition above about 25%;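 further: 0% = vehicle and 100% = reference inhibitor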
Target sequence (O00206 whole entry, looked up): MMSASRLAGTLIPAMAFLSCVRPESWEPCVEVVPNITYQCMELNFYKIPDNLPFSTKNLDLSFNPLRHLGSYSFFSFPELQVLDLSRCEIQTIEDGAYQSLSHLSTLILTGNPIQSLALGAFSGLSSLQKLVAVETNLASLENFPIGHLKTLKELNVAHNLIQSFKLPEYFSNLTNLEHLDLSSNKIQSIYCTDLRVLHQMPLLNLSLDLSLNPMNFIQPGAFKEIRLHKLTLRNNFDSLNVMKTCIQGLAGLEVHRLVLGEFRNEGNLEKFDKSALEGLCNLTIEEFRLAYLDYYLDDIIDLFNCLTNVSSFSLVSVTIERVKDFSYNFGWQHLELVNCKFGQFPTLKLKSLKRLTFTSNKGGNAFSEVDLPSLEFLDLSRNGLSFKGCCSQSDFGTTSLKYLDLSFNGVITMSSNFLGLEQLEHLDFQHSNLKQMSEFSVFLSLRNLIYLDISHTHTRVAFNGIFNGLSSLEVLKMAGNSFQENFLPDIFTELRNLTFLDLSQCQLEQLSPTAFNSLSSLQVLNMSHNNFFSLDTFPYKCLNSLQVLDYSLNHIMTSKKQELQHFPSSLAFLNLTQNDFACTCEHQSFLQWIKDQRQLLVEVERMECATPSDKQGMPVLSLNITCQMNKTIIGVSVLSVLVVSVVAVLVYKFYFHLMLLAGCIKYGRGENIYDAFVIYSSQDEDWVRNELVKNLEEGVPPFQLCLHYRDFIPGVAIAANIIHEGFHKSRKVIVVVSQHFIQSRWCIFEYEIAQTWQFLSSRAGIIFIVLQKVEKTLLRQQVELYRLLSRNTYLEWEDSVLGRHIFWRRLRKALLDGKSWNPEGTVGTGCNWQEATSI
Target sequence (Q99836 whole entry, looked up): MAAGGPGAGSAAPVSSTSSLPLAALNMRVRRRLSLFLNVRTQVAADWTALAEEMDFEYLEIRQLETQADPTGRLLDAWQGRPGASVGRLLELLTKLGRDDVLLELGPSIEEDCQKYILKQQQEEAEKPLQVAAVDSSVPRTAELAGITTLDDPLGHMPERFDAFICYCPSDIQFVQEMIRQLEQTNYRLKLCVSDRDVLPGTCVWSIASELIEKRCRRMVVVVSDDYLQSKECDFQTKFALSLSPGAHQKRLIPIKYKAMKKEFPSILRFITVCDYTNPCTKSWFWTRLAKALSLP
ANO1 activ: activates or potentiates the mouse TMEM16A chloride channel; B-score at 10 µM; HEK293 TMEM16A/YFP-H148Q/I152L, iodide quench fluorescence; stronger effect = lower value; Q8BHY3; 340,000 tested, 0.3% active;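 active means fluorescence-ratio B-score plate-corrected deviation score at least 3 library SD below zero, with starting fluorescence score within 5 deviations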;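 further: channel opened by trigger with iodide after compound preincubation; score built on the fluorescence ratio of max minus min over baseline; more negative score means more quench and so TMEM16A activation or potentiation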
TMEM16A inh: inhibitors of mouse TMEM16A calcium-activated chloride channel | normalized B-score (activity score, 25-100; higher = stronger inhibition) at 10 µM | HEK293 TMEM16A/YFP iodide influx fluorescence, ionomycin | 310,000 tested, 1.2% active | Q8BHY3;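 active means ratio plate-corrected score three or more library SD toward inhibition, starting fluorescence score within five deviations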;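 further: score derived from kinetic fluorescence span divided by baseline fluorescence per well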
TLR9-MyD88 inh: blocks human TLR9 binding to MyD88; Q9NR96+Q99836; CHO BLA complementation TLR9-MyD88, CCF4 FRET ratio; inhibition, % at 4.98 µM; 340,000 tested, 0.21% active; AID 504734;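 active means inhibition above the mean over all tested compounds plus 3 SD, cut at about 21% in these data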;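 further: 0% = DMSO only wells and 100% = clavulanate BLA inhibitor control wells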
NOD2-RIPK2 inh: NOD2-RIPK2 protein interaction inhibition | O43353 | CHO BLA complementation NOD2-RIPK2, CCF4 ratio | inhibition, % at 4.98 µM | 360,000 tested, 0.38% active | AID 624267; in the data active means inhibition above about 21%;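 further: 0% = vehicle only and 100% = reference blocker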
MOR ag counter: counter-screen for mouse HTR2A agonists: human mu opioid receptor agonists; AID 624380; activation, % at 9.3 µM; shares compounds with HTR2A ag; U2OS OPRM1 beta-arrestin PathHunter, luminescence; DMSO 0%, DAMGO 9.3 µM 100%; 2,300 tested, 5.3% active;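 active means mean activation above the mean of DMSO-only wells plus 3 SD, cut at about 0.5% in these data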
HTR2A ag conf: confirmation of mouse HTR2A serotonin receptor agonists; shares compounds with HTR2A ag; CHO-K1 PathHunter beta-arrestin recruitment, luminescence; DMSO 0%, 30 µM serotonin 100%; activation, % at 7.6 µM; 2,300 tested, 19% active;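 active means mean activation across triplicates above the hit threshold derived in the original primary screen, cut at about 15% in these data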
* marks the source's active call; other numbers are inactive results; i = inactive; . = no result shown. The list is not random: actives were taken first. Their share in the collection is about 2.4%.

SMILES	HTR2A ag	TLR4-MyD88 BLA	ANO1 activ	TMEM16A inh	TLR9-MyD88 inh	NOD2-RIPK2 inh	MOR ag counter	HTR2A ag conf
CCC(=O)N1c2ccc(S(=O)(=O)N3CCCC3)cc2CC1C (configuration not stated)	15.0*	.	i	i	8.8	0.8	-0.3	0.1
Cc1c(/C=N\NC(=O)C2COc3ccc(C(C)(C)C)cc3O2)c2ccccc2n1C (configuration not stated)	3.7	-5.4	i	i	2.6	2.6	.	.
Cc1cccc(NC(=O)c2cc(S(=O)(=O)N3CCc4ccccc43)cn2C)c1C	-8.4	.	i	i	-9.0	3.7	.	.
COc1ccc(-c2nc(CS(=O)(=O)CC(=O)Nc3ccc(Cl)cc3)c(C)o2)cc1	2.2	5.7	i	i	0.4	-1.9	.	.
CCOC(=O)CCSc1nc(C)cc(C(F)(F)F)c1C#N	-2.7	-2.5	i	i	-4.3	-9.8	.	.
COc1ccc(/C=C2/SC(=S)N(NS(=O)(=O)c3ccccc3)C2=O)cc1	1.5	.	i	i	2.1	1.7	.	.
O=C(CCS(=O)(=O)c1ccccc1)Nc1nc2c(s1)COc1ccccc1-2	22.1*	7.7	i	i	-3.2	0.6	-0.5	-4.8
C=C(C)CN1CCN(S(=O)(=O)c2ccc(C)c(N(C)S(=O)(=O)c3ccc(C)cc3)c2C)CC1	22.0*	2.7	i	i	-5.8	-23.6	-0.4	-3.0
CC(C)(C)NC(=O)COc1ccc(CNCc2ccccn2)cc1	14.5*	-9.9	i	i	-2.9	-3.1	-0.6	-3.2
O=c1[nH]cc(NCCc2ccccc2)c(=O)[nH]1	4.0	4.8	i	i	-3.3	5.1	.	.
COc1ccc(C(O)c2nc(-c3cccc(O)c3)cs2)cc1 (configuration not stated)	16.6*	.	.	.	.	-11.0	-0.8	-0.9
CC(C)(C)NC(=O)CN(C(=O)CNC(=O)c1cccs1)c1ccccc1F	16.1*	.	i	i	13.6	-3.1	-0.2	4.3
CC1(C(=O)Nc2ccc3c(c2)OCCO3)CSCC(=O)N1C1CCN(Cc2ccccc2)CC1 (configuration not stated)	0.8	.	.	.	.	-16.7	.	.
CCCN(CC(=O)Nc1cc(Cl)ccc1Cl)C(=O)c1ccc2n[nH]nc2c1	4.4	.	i	.	-1.4	4.9	.	.
COC(=O)Cn1c(-c2ccc(OC)cc2)c(-c2ccc(OC)cc2)nnc1=O	1.2	.	i	i	-2.2	-9.8	.	.
Cc1ccccc1NCC(=O)N/N=C/c1c(C)c(C(=O)c2ccc(Cl)cc2)n2ccccc12	15.4*	-11.9	i	i	-7.3	-7.8	0.4	24.1*
CCN(CC)S(=O)(=O)c1cccc(NC(=O)CN2C(=O)c3ccc([N+](=O)[O-])cc3C2=O)c1	18.1*	-6.5	i	i	-0.7	-14.6	-0.1	-1.2
Cc1ccc(NC(=O)CN2C(=O)c3ccccc3S2(=O)=O)c(C)c1	17.5*	.	i	i	-4.3	-2.2	-0.3	-2.1
COc1ccc2c(c1)[n+](=O)c(C(C)=O)c(C)n2[O-]	3.4	-0.2	i	i	1.7	1.1	.	.
CC(=O)c1nnn(-c2nc(N)nc(N(c3ccccc3)c3ccccc3)n2)c1C	3.8	-5.5	i	i	5.3	-5.2	.	.
Cc1ccc(CN2CCNC(=O)C2CC(=O)O)o1 (configuration not stated)	21.4*	9.4	i	i	7.3	10.6	-0.6	-4.2
Fc1cccc(CN2CCN(c3ncccn3)CC2)c1	41.3*	18.4	i	i	-2.6	-3.5	-0.6	112.8*
CCCc1cnc(N2CCN(C(=S)NC)CC2)nc1	16.7*	.	i	i	-6.6	0.4	-0.6	0.9
Brc1ccc(N=Nc2ccc3ccccc3n2)cc1	-1.5	.	i	i	-12.0	-1.6	.	.
NC(=O)CSc1nnc(NC(=O)c2cccc(S(=O)(=O)N3CCCCC3)c2)s1	-4.2	-9.7	i	i	2.3	5.5	.	.
SMILES	HTR2A ag	TLR4-MyD88 BLA	ANO1 activ	TMEM16A inh	TLR9-MyD88 inh	NOD2-RIPK2 inh	MOR ag counter	HTR2A ag conf
COc1ccc(S(=O)(=O)N2c3ccccc3NC(=O)CC2C)cc1 (configuration not stated)	19.0*	.	i	i	-1.2	-9.0	-0.7	-3.5
CCCCn1c(N)c(N(CCOC)C(=O)c2ccc(-c3ccc(C(C)=O)cc3)o2)c(=O)[nH]c1=O	15.1*	.	i	i	-3.5	-4.3	-0.6	-0.4
C[C@@H](c1ccccc1)N1C[C@@H](COCc2ccccc2)Oc2cc(N3CCC[C@@H]3CO)ccc2S1(=O)=O	-2.4	.	.	.	.	-7.5	.	.
C/C(=N/NC(=O)CNC(=O)COc1ccccc1)c1ccc(Cl)cc1	15.7*	.	i	i	13.4	-16.4	-0.7	-6.2
Cc1cc(C(=O)CSc2nncs2)c(C)n1-c1c(C)n(C)n(-c2ccccc2)c1=O	-1.7	-1.7	i	i	-1.9	-17.0	.	.
COc1ccc(-c2cc(C(=O)NC3CCCC3)no2)cc1	24.9*	.	i	i	-9.0	-9.2	-0.5	-3.8
Cc1cc(NC(=O)CSc2nnc(-c3ccncc3)n2Cc2ccccc2)n(-c2ccccc2)n1	0.3	.	i	i	-11.3	-9.5	.	.
CC(C)Cc1ccc(C(C)C(=O)Nc2ncccn2)cc1 (configuration not stated)	-2.6	4.7	i	i	2.7	-1.5	.	.
COc1ccccc1-c1nnc(SCC(=O)Nc2ccc(Cl)cc2Cl)o1	-0.8	8.4	i	i	-6.8	-9.0	.	.
COc1ccccc1CNC(=O)c1n[nH]c2ccccc12	19.0*	.	i	i	-5.9	1.9	-0.3	2.2
CN(C)C(=O)c1ccc(NC(=O)COC(=O)C2=COCCO2)cc1	18.1*	.	i	i	-12.0	-4.6	-0.6	-3.6
CCOC(=O)N1CCN(C(=O)C[C@@H]2C[C@@]3(C(=O)OC)CCCCC=C3N(Cc3cccc4ccccc34)C2=O)CC1	-1.5	.	.	.	.	5.9	.	.
CCN(CC)S(=O)(=O)c1cccc(NC(=O)COC(=O)CCC(=O)c2cccs2)c1	-3.2	-7.7	i	i	-3.6	1.8	.	.
CCCc1nnc(NC(=O)c2nc(S(=O)(=O)Cc3cccc(C)c3)ncc2Cl)s1	3.3	.	i	i	1.0	19.6	.	.
CC1=NN(C(C#N)c2cccc([N+](=O)[O-])c2)C(C)(C)C1 (configuration not stated)	-3.0	6.9	i	i	1.8	12.4	.	.
COc1ccc(N2CCN(C(=O)COC(=O)c3ccco3)CC2)cc1	15.1*	.	i	i	-10.0	3.0	0.4	-1.0

From PubChem
